Source: PubChem BioAssay AID588855 (National Center for Advancing Translational Sciences (NCATS), 2011)
Out of some 410,000 compounds screened, about 5,000 (1.2%) were called active. Inconclusive results (about 13%) are left out. The sample as a whole holds a higher share of actives than the screen did. Unmarked numbers belong to inactive results. The call rests on the fitted dose curve; in most records, active means well fitted inhibition curve with a large enough effect; inconclusive means small, poorly fitted or top-dose-only effect; inactive means no such curve, though single readings can be large or run the other way.

Assay: qHTS for Inhibitors of TGF-b; further: nearly all actives have a fitted effect of over 65% in size
Details: HepG2 CAGA-GFP TGF-b/SMAD3 reporter, GFP fluorescence, 18 h, TGF-beta stimulated, 500 pg/mL final; series mostly up to 46.1 µM; activity, negative = inhibition: at the top concentration
Procedure, shortened: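 HEPG2 CAGA-GFP cells (1000/well, DMEM with 1% FBS) were pre-incubated 2 h at 37 degrees C, given compound by pin tool, then stimulated with TGF-beta at 500 pg/mL final for 18 h before per-cell GFP fluorescence imaging.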
On the % scale 0 is the no-effect control and ±100 the full control effect; potency means the concentration at half of the fitted maximal effect.

Going from `CCOc1ccc(CNC(=O)c2ccc3nc(CC)c(CC)nc3c2)cc1OC` to `COc1ccc(CNC(=O)c2cc3c(=O)[nH]c4ccc(C)cc4c3s2)c(OC)c1`, the “activity, negative = inhibition” value falls from 15.4% to -24.9%.

Going from `CC(=O)c1ccc[n+](C(C)CCC(C)[n+]2cccc(C(C)=O)c2)c1` (stereo not given) to `Cc1cccc(NC(=O)Cn2c(=O)n(CCC(C)C)c(=O)c3cccnc32)c1`, the “activity, negative = inhibition” value falls from 8.48% to -3.93%.

First: Cc1c(Cl)cccc1NC(=O)CCS(=O)(=O)c1ccc2c(c1)oc(=O)n2C
Second: Cc1ccc(C)c(N2CCN(S(=O)(=O)c3ccc4c(c3)oc(=O)n4C)CC2)c1
The “activity, negative = inhibition” value of the first is lower: -21.7% for the first, -8.2% for the second.

Going from `Cc1ccccc1-c1nc(SCC(=O)N(C)c2ccccc2)c2c(=O)n(C)c(=O)n(C)c2n1` to `CCOC(=O)c1ccc2c(c1)N(Cc1cccc(OC)c1)C(=O)c1ccccc1S2(=O)=O`, the “activity, negative = inhibition” value falls from 6.3% to -6.73%.

Compared with `CC(OC(=O)/C=C/c1ccccc1)C(=O)NC1CCCCC1C` (stereo not given), `Cc1oc2ccc(O)c(CN3CCC(C)CC3)c2c1C(=O)Nc1ccccc1` is higher in “activity, negative = inhibition” value: -16.4% for the first, 17.7% for the second.

Compared with `CC1CC(C)CN(C/C=C/c2ccccc2[N+](=O)[O-])C1` (stereo not given), `COc1cc(/C=C/C(=O)N2CCc3ccccc3C2)cc(OC)c1OC` is higher in “activity, negative = inhibition” value: -22.1% for the first, 14.2% for the second.

Compared with `Nc1ccccc1N`, `Cc1c(CCO)sc[n+]1CC(=O)c1ccc2ccccc2c1` is higher in “activity, negative = inhibition” value: -6.36% for the first, -5.47% for the second.

Going from `COc1ccccc1-n1nnnc1SCC(=O)NC(=O)Cc1ccccc1` to `CCC(C)N(C(=O)CSc1nnnn1-c1ccccc1OC)C1CCS(=O)(=O)C1` (stereo not given), the “activity, negative = inhibition” value falls from -4.63% to -8.36%.

Going from `CN(C)c1ccc(/C=C/C=C/c2ccnc3ccccc23)cc1` to `CCOc1ccc(N2CC(c3nc4ccccc4n3CCOc3ccc(OC)cc3)CC2=O)cc1` (stereo not given), the “activity, negative = inhibition” value falls from 63% to -16.7%.

First: CCc1cccc(NC(=O)Cn2nc(CC)n3c(cc4cc(C)ccc43)c2=O)c1
Second: Cc1ccc2nc(COc3ccccc3NC(=O)Nc3ccc(F)c(Cl)c3)cc(=O)n2c1
The “activity, negative = inhibition” value of the first is higher: -2.34% for the first, -6.3% for the second.

First: CCc1cnc2c(c1SCC(=O)N1CCC(C)CC1)c(=O)n(C)c(=O)n2C
Second: CCC(C)NC(=O)Cn1c(=O)n(-c2ccc(Cl)cc2)c(=O)c2c3c(sc21)CCCC3 (stereo not given)
The “activity, negative = inhibition” value of the first is higher: 0.0678% for the first, -12.6% for the second.

Going from `O=C(CSc1ncc(S(=O)(=O)c2ccc(Br)cc2)c(=O)[nH]1)Nc1ccc2c(c1)OCCO2` to `COc1ccc(NS(=O)(=O)c2ccc(N3CCOCC3)c(NC(=O)c3ccccc3Br)c2)cc1`, the “activity, negative = inhibition” value falls from 32.6% to -32.2%.

Compared with `CC(C)C12CN3CC(C(C)C)(CN(C1)C3c1ccc(OCc3ccccc3)cc1)C2=O` (stereo not given), `CCOc1cc(C2C(C(=O)c3ccco3)=C(O)C(=O)N2Cc2ccccc2)ccc1O` (stereo not given) is lower in “activity, negative = inhibition” value: 0.227% for the first, -23% for the second.

Compared with `COCCN(CCOC)S(=O)(=O)c1ccc(C(=O)Nc2nc3c(s2)CCc2ccccc2-3)cc1`, `Cc1ccc(C)c(CN2C(=O)c3ccccc3S(=O)c3ccc(C(=O)N4CCOCC4)cc32)c1` (stereo not given) is lower in “activity, negative = inhibition” value: -15.9% for the first, -28.2% for the second.

First: COc1ccc(C2=CC(c3ccccc3Cl)n3nc(-c4ccc(Cl)cc4)nc3N2)cc1 (stereo not given)
Second: CCOc1ccc(-c2n[nH]c3c2C(c2ccccc2OC)N(c2ccc(Br)cc2)C3=O)cc1 (stereo not given)
The “activity, negative = inhibition” value of the first is lower: -2.29% for the first, 1.86% for the second.

First: O=C(c1cnn2c1NC(=C1CC1)C=C2C(F)F)N1CCc2ccccc2C1
Second: O=C(c1snnc1-c1ccccc1)N1CCOCC1
The “activity, negative = inhibition” value of the first is lower: -8.04% for the first, -0.268% for the second.

Going from `Cc1ccc(N2CCN(S(=O)(=O)c3ccc(F)cc3)CC2)c(C)c1` to `O=S(=O)(c1ccc(C2CCCCC2)cc1)N1CCN(c2ccc(Cl)c(Cl)c2)CC1`, the “activity, negative = inhibition” value rises from -8.07% to 4.43%.

Compared with `O=C(CCc1nc(CN2CCN(S(=O)(=O)c3ccc(F)cc3)CC2)no1)N1CCCCC1`, `CC(C)(C)c1ccc(C(=O)N2CCC(c3nc(-c4ccc(S(=O)(=O)N5CCCC5)cc4)no3)CC2)cc1` is lower in “activity, negative = inhibition” value: 15.1% for the first, 0% for the second.

Compared with `CCCCOc1ccc(C(=O)N2CC(=O)Nc3ccc(Br)cc3C2c2ccc(F)cc2)cc1` (stereo not given), `CCOC(=O)c1ccc(NC2=CC(c3ccc(OCC)cc3)N(c3ccc(C(=O)OCC)cc3)C2=O)cc1` (stereo not given) is higher in “activity, negative = inhibition” value: -36% for the first, 11.5% for the second.

First: COc1ccc2oc(=O)c(-c3cn4c(n3)sc3cc(OC)ccc34)cc2c1
Second: COc1cc(C2c3c(oc4ccccc4c3=O)C(=O)N2c2nc(C)c(C)s2)ccc1O (stereo not given)
The “activity, negative = inhibition” value of the first is higher: 5.81% for the first, -4.72% for the second.

Going from `CCOC(=O)c1ccc(NC(=O)CNC(=O)c2ccco2)cc1` to `Cc1nc(SCC(=O)Nc2ccc(C(=O)O)cc2)n[nH]1`, the “activity, negative = inhibition” value falls from 1.66% to -24.3%.

Compared with `CCOC(=O)C1=C(c2ccccc2)N=C2SCC(=O)N2C1c1ccc(O)c(OC)c1` (stereo not given), `CCc1ccccc1N1CC(c2nc3ccccc3n2CCCCOc2ccccc2)CC1=O` (stereo not given) is lower in “activity, negative = inhibition” value: 2.21% for the first, -0.426% for the second.

First: CNc1ccc(-c2nc(-c3ccco3)no2)cc1[N+](=O)[O-]
Second: CC(C)(C)OC(=O)N(Cc1ccco1)S(=O)(=O)c1ccccc1Br
The “activity, negative = inhibition” value of the first is lower: -2.19% for the first, 6.04% for the second.

Compared with `CCOc1ccc(NC(=O)CCc2c(C)nn(-c3ccc(N4CCCC4)nn3)c2C)cc1`, `COc1ccc(NS(=O)(=O)c2cc(NC(=O)/C=C/c3cc(OC)c(OC)c(OC)c3)ccc2N2CCCCC2)cc1` is higher in “activity, negative = inhibition” value: -14.8% for the first, 0% for the second.

In the case of `CC1(C)CC(=O)c2cc(C(=O)NCc3ccccc3)c(=O)[nH]c2C1`, the “activity, negative = inhibition” value is reported as 2.07%.

For `CC1CCCCC1NC(=O)/C(C#N)=C/C=C/c1ccccc1[N+](=O)[O-]` (stereo not given), the Potency was 20 µM (active).
For `COc1ccccc1-n1nnnc1S(=O)(=O)Cc1ccc(Cl)cc1`, the Potency was 7.08 µM (active).
In the case of `Cc1cc2c(cc1C)N1C(=O)c3cc4ccccc4cc3NC(=O)C1C(=O)N2` (stereo not given), the Potency is reported as 12.6 µM (active).
In the case of `COc1ccc2c(c1)Cc1sc(NC(=O)c3ccccc3Br)nc1-2`, the Potency is reported as 7.08 µM (active).
For `Cc1ccc(C)c(N2CCN(S(=O)(=O)c3ccc4c(c3)C(C(C)C)C(=O)N4)CC2)c1` (stereo not given), the Potency was 15.8 µM (active).
In the case of `Cc1oc2c(c1C(=O)N1CCOCC1)C(=O)c1ccccc1C2=O`, the Potency is reported as 4.47 µM (active).
With `CCOc1cc(C2c3c(-c4ccc(Br)cc4)n[nH]c3C(=O)N2c2ccc(Cl)cc2)ccc1O` (stereo not given) the Potency was 4.47 µM (active).
In the case of `CCOC(=O)c1ccc(N2C(=O)c3n[nH]c(C)c3C2c2ccc(O)c(OC)c2)cc1` (stereo not given), the Potency is reported as 11.2 µM (active).
With `CCOC(=O)c1ccc(N2C(=O)c3n[nH]c(-c4ccco4)c3C2c2ccc(O)cc2)cc1` (stereo not given) the Potency was 15.8 µM (active).
For `COc1ccccc1Nc1c2c(nc3ccc(NC(=O)/C=C/c4cc(OC)c(OC)c(OC)c4)cc13)CCCC2`, the Potency was 4.47 µM (active).
For `CCCCN1CC(c2nc3ccccc3n2CCCCOc2ccc(C)cc2C)CC1=O` (stereo not given), the Potency was 11.2 µM (active).
